Screens deposited in PubChem by The Scripps Research Institute Molecular Screening Center.
Shown are actives, neighbours in structure and some others; about 3.4% of the full set was active somewhere.
MITF inh – blocks human microphthalmia-associated transcription factor; O75030; AlphaScreen MITF homodimerization, bead proximity signal; inhibition, % at 2.6 µM; hit rate 0.91% among 650,000; in the data active = inhibition above about 50%
TEAD-YAP inh – TEAD-YAP interaction inhibition; HEK-TIYL cells, TEAD-Gal4/YAP UAS-luciferase luminescence; inhibition, % at 9.12 µM; hit rate 1.4% among 640,000; AID 1259422; in the data active = inhibition above about 32%
GPR151 ag – activators of human GPR151; PathHunter beta-arrestin GPR151 cells, luminescence; activation, % at 11.2 µM; hit rate 1% among 650,000; in the data active = activation above about 4.9%
Target sequence (Q8TDV0 whole entry, looked up): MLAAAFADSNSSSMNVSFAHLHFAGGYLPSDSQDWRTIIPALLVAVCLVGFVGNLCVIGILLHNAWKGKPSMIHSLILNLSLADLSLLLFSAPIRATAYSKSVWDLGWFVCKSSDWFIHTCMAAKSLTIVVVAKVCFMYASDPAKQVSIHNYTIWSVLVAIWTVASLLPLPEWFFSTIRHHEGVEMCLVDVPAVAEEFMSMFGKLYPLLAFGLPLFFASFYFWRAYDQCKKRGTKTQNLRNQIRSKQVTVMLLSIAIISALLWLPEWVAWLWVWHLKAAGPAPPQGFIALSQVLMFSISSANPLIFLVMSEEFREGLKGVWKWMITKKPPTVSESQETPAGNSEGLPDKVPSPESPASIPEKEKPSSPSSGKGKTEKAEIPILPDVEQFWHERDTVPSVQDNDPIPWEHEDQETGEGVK
FBW7 act – activators of human E3 ligase FBW7 | AID 1259310 | hit rate 0.13% among 650,000 | Q969H0 | AlphaScreen FBW7–phospho-cyclin E peptide binding, activator screen | normalized activity (activation), % at 26.1 µM; in the data active = normalized activity above about 1.9%;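 note: purified mutant Fbw7 with reduced substrate affinity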
GPR151 confirm – confirmation of human GPR151 activators | shares compounds with GPR151 ag | GPR151 PathHunter beta-arrestin cells, luminescence, 90 min; % of EA-reagent control over plate median | activation, % at 11.2 µM | 6,700 tested, under 10 active;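 active = mean percent activation across replicates above the confirmation screen cutoff of 4.91%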
GPR119 ag – activates human GPR119 in a GPR151 counter-screen | activation, % at 11.2 µM | shares compounds with GPR151 ag | GPR119 PathHunter beta-arrestin cells, luminescence, 90 min; 0 = compound-well median, 100 = enzyme-acceptor control | hit rate 0.3% among 6,700;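 active = mean percent activation in the counterscreen above 29.09%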;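 note: counterscreen on off-target GPR119 to flag nonselective hits from the GPR151 activator screen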
Each line names hits and unclear results; the compound was inactive in the other large screens (follow-up assays come after a bar, where shown); ! = a repeat was not active.

Cc1cc(Cl)ccc1NC(=O)CN(c1ccc(F)cc1)S(C)(=O)=O	none
COc1ccccc1N1CCN(C2CCCN(Cc3ccc4nonc4c3)C2)CC1 (stereo not drawn)	GPR151 ag 8.0 | GPR151 confirm inactive | GPR119 ag inactive
O=C(CN1CC(=O)N2CCCC2C1=O)NCCc1ccc(Cl)cc1 (stereo not drawn)	GPR151 ag 7.8 | GPR151 confirm inactive | GPR119 ag inactive
Cc1ccc(CN2CCNC(=O)C2CC(=O)NCc2cc(C(F)(F)F)ccc2F)cc1 (stereo not drawn)	GPR151 ag 6.5 | GPR151 confirm inactive | GPR119 ag inactive
NS(=O)(=O)c1ccc(CCNC(=O)CSc2nc(NC3CCCCC3)c3ccccc3n2)cc1	GPR151 ag 5.1 | GPR151 confirm inactive | GPR119 ag inactive
COc1cc(Nc2cc(Nc3ccccc3C(N)=O)ccn2)cc(OC)c1OC	none
CCCOc1ccc(N2C(=O)CC(NCC34CC5CC(CC(C5)C3)C4)C2=O)cc1 (stereo not drawn)	GPR151 ag 5.2 | GPR151 confirm inactive | GPR119 ag inactive
Cc1ccc([N+](=O)[O-])cc1-c1ccc(/C=C2/C(=O)NC(=O)N(Cc3ccco3)C2=O)o1	none
O=C(NC1CC1)c1cnc(NCCCN2CCCC2=O)s1	GPR151 ag 6.0 | GPR151 confirm inactive | GPR119 ag inactive
O=C(COc1ccccc1)n1nc(NCc2ccccc2)nc1NCc1ccccc1	GPR151 ag 8.8 | GPR151 confirm inactive | GPR119 ag inactive
CN1C2=C(C#N)C(=O)C(c3ccccc3)N2c2ccccc21 (stereo not drawn)	none
CC1=C(C(=O)Nc2ccc(F)cc2)C(c2ccccc2Br)NC(=O)N1 (stereo not drawn)	GPR151 ag 5.1 | GPR151 confirm inactive | GPR119 ag inactive
N[C@H](Cc1ccc(Cl)cc1)c1nc2ncc(-c3ccncc3)cc2[nH]1	none
CCOc1ccc(C(=O)Nc2ccc3c(c2)CC(=O)N3CC)cc1	none
CCOc1cc(C2CC(=O)NC3=C2C(=O)C(C(=O)OC)C(C)C3)cc(Cl)c1O (stereo not drawn)	GPR151 ag 8.3 | GPR151 confirm inactive | GPR119 ag inactive
CNC(=O)c1ccsc1NC(=O)/C=C/c1ccccc1	none
COC(=O)CN(c1ccccc1OC)S(=O)(=O)c1ccc(OC)cc1	GPR151 ag 7.1 | GPR151 confirm inactive | GPR119 ag inactive
O=C(Nc1ccc(Br)cc1)c1ccc(N2C(=O)C3CCCCC3C2=O)cc1 (stereo not drawn)	none
CCOC(=O)c1c(C)n(C)c2ccc(OC)cc12	none
COc1ccc(N2C(=O)/C(=C/c3ccc([N+](=O)[O-])cc3)N=C2C)c(OC)c1	none
c1ccc2c(c1)sc1nnc(SCc3cn4cccnc4n3)n12	GPR151 ag 5.0 | GPR151 confirm inactive | GPR119 ag inactive
O=C(CN1CCN(Cc2ccccc2)C1=O)NCc1ccc(Cl)cc1	GPR151 ag 13 | GPR151 confirm inactive | GPR119 ag inactive
COc1ccc(NC(=O)CCS(=O)(=O)c2ccc3c(c2)SCC(=O)N3)cc1Cl	GPR151 ag 5.2 | GPR151 confirm inactive | GPR119 ag inactive
Cc1ccc(NC(=O)COc2ccccc2C(=O)NC(C)c2ccccc2)cc1[N+](=O)[O-] (stereo not drawn)	GPR151 ag 7.1 | GPR151 confirm inactive | GPR119 ag inactive
COC(=O)C1=C(N)OC2=C(C(=O)CCC2)C1c1cccc(F)c1 (stereo not drawn)	none
COCCCNc1nc2nonc2nc1N(C)Cc1ccc(F)cc1	GPR151 ag 5.8 | GPR151 confirm inactive | GPR119 ag inactive
Cc1cc(NC(=O)Cn2nc3c(cc2=O)CCCC3)ccc1Br	none
COc1ccc2oc(-c3ccc(Cl)cc3)cc(=O)c2c1	none
COC(=O)c1nnn(CC(=O)Nc2ccc(Br)cc2)c1C(=O)OC	none
COc1c(C(=O)Nc2ccc(Cl)cn2)ccc2ccccc12	GPR151 ag 5.5 | GPR151 confirm inactive | GPR119 ag inactive
O=C(NCc1ccccc1)c1cnc(-c2ccccc2)s1	GPR151 ag 6.6 | GPR151 confirm inactive | GPR119 ag inactive
CCOC(=O)C1CCN(c2c(NCCN3CCOCC3)c(=O)c2=O)CC1	GPR151 ag 6.3 | GPR151 confirm inactive | GPR119 ag inactive
O=C(NNc1ncnc2c1cnn2-c1ccc(F)cc1)c1cccs1	none
O=C(CNCCCN1CCOCC1)Nc1ccccc1	none
